# Data: PubChem BioAssay (NCI)
# About 83,000 compounds went through this panel and 20% of them were active in at least one assay; those are over-represented in the sample as a whole.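 Step 1: grow cells in 96-well plates. Step 2: add test compound at a single concentration. Step 3: incubate 48 h. Step 4: record percent growth.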 A number with no mark means an inactive call. The source made the active and inactive calls. Rule for the calls: active = growth percent below 10; inactive = the rest.
# Experiments:
# Assay in all cases: NCI-60 one-dose screen, 48 h (100 = growth as untreated, 0 = no growth, -100 = all killed)
# Conditions in all cases: 10 µM
# SR leukemia = tested on: SR leukemia
# OVCAR-8 ovarian = tested on: OVCAR-8 ovarian
# OVCAR-5 ovarian = tested on: OVCAR-5 ovarian
# OVCAR-4 ovarian = tested on: OVCAR-4 ovarian
# SK-OV-3 ovarian = tested on: SK-OV-3 ovarian
# IGROV1 ovarian = tested on: IGROV1 ovarian
# OVCAR-3 ovarian = tested on: OVCAR-3 ovarian
# HS 578T breast = tested on: HS 578T breast
# NCI/ADR-RES ovarian = tested on: NCI/ADR-RES ovarian
# T-47D breast = tested on: T-47D breast
# BT-549 breast = tested on: BT-549 breast
# MDA-MB-435 melanoma = tested on: MDA-MB-435 melanoma
# SW-620 colon = tested on: SW-620 colon
# MCF7 breast = tested on: MCF7 breast
# HCT-116 colon = tested on: HCT-116 colon
# HCC-2998 colon = tested on: HCC-2998 colon
# KM12 colon = tested on: KM12 colon
Compound,growth (SR leukemia),growth (OVCAR-8 ovarian),growth (OVCAR-5 ovarian),growth (OVCAR-4 ovarian),growth (SK-OV-3 ovarian),growth (IGROV1 ovarian),growth (OVCAR-3 ovarian),growth (HS 578T breast),growth (NCI/ADR-RES ovarian),growth (T-47D breast),growth (BT-549 breast),growth (MDA-MB-435 melanoma),growth (SW-620 colon),growth (MCF7 breast),growth (HCT-116 colon),growth (HCC-2998 colon),growth (KM12 colon)
C/C(=C/CCC(C)[C@@H]1CC[C@]2(C)C3=C(CC[C@@]12C)[C@@]1(C)CCC(=O)C(C)(C)[C@@H]1CC3)C(=O)O (some centres undefined),-27.8% (active),-21.9% (active),-75.6% (active),-70.2% (active),-97.5% (active),-87% (active),-96% (active),-37.3% (active),-52.8% (active),-48.9% (active),-90.8% (active),-75% (active),-85.2% (active),-54.8% (active),-93.1% (active),-85.3% (active),-87.6% (active)
Cc1c2c[n+](C(C)C)ccc2c(C)c2c1[nH]c1ccccc12,20.8%,15.9%,55.7%,13.8%,-1.05% (active),41.2%,9.41% (active),22.8%,97.9%,-13.7% (active),2.83% (active),15.9%,22%,3.87% (active),20.1%,18.8%,8.68% (active)
CCn1cc(CNc2ccc(C(=O)Nc3ccc4ccccc4c3)cc2)c(C)n1,46.2%,45%,94.4%,20.8%,11.8%,68%,55.9%,105%,23.3%,6.54% (active),9.81% (active),25.6%,87.6%,49%,40.5%,81.5%,55.5%
CCNc1nc(C(F)(F)F)nc2c1sc(=S)n2-c1ccccc1,83.5%,96.1%,112%,98.2%,102%,102%,107%,107%,92.9%,73.9%,95.2%,113%,106%,96.4%,94.3%,115%,89.2%
CC[C@H]1OC(=O)[C@H](C)[C@@H](O[C@H]2C[C@@](C)(OC)[C@@H](O)[C@H](C)O2)[C@H](C)[C@@H](O[C@@H]2O[C@H](C)C[C@H](N(C)C)[C@H]2O)[C@](C)(OC)C/C(C)=C2/O[C@@]1(C)C=C2C,14.8%,78.5%,24.9%,73.5%,102%,58.1%,75.3%,62.5%,65.4%,41.8%,78.7%,-83.4% (active),-100% (active),-8.4% (active),4.59% (active),-85.8% (active),18.2%
COc1cc(-c2ccc[nH]2)[nH]c1/C=C1\N=C(C)C(C(=O)NC(C)C)=C1C,-15.5% (active),14.7%,43.2%,23.5%,50.7%,34%,19.5%,39.1%,17.6%,34%,43.8%,14.9%,7.72% (active),7.83% (active),4.6% (active),21.2%,19.3%
O=C(CCCCNC(=O)c1nc(-c2ccccc2)n(-c2ccccc2)n1)NO,76%,51%,85%,90.6%,13.2%,89.2%,70.1%,60.8%,87.6%,35%,94.7%,79.2%,64.4%,67.6%,54.6%,94.4%,92.9%
CC(C)(C)OC(=O)CN1CCc2c(sc3ncnc(N/N=C/c4ccccc4Br)c23)C1,37.6%,61.5%,92.3%,74.7%,109%,50.6%,69%,77%,71.7%,47.3%,82.9%,80.5%,60.6%,3.49% (active),48.7%,76.3%,80%
Clc1nc2ccccc2cc1Cn1nnc(Cc2ccccc2)n1,37%,71.6%,104%,29.7%,57.4%,50.9%,59.5%,76.6%,52.1%,26.1%,38.9%,65.3%,86.6%,45.8%,35.1%,81.3%,66.3%
COc1ccc(-c2nn(-c3cccc(Cl)c3)cc2-c2cc(-c3cccs3)[nH]c(=S)n2)cc1,32.6%,48.3%,83.1%,60.4%,83%,50.7%,57.8%,62.7%,47.4%,41.6%,46.7%,33.5%,61.4%,34.1%,20.4%,37.4%,27.5%
COc1ccc(-c2cc(-c3ccccc3)nc(SCCCCCCC(=O)NO)n2)cc1,21.1%,43.7%,58.2%,76.6%,61.2%,32.2%,67.8%,54%,9.46% (active),33.5%,85.4%,35.5%,22.6%,30.4%,25.1%,79.4%,60.3%
Cn1c2ccccc2c2c3[nH][nH]c(=O)c3c3c4ccccc4[nH]c3c21,-12.1% (active),33.1%,62.6%,51.3%,13.2%,11%,2.46% (active),41%,68.5%,42.9%,20.5%,23.6%,20.7%,5.82% (active),-52.8% (active),26.5%,10.7%
COc1cc2c3c(n(C4CCNCC4)c(=O)c2cc1OC)-c1cc2c(cc1C3=O)OCO2,-24.4% (active),-43.1% (active),-66.8% (active),-23.4% (active),-42.2% (active),-57.1% (active),-88.9% (active),-48.5% (active),-39.8% (active),-51.1% (active),-58% (active),-44.1% (active),-73.2% (active),-53.8% (active),-60.7% (active),-95% (active),-79.6% (active)
CCCCCCCCCCCCCCCCCC[n+]1ccc2c(C)c3c(c(C)c2c1)c1cc(O)ccc1n3CC,12.2%,7.3% (active),42.5%,18.2%,22.2%,6.43% (active),4.31% (active),9.04% (active),72.3%,23.5%,-11% (active),-53.4% (active),13.3%,28.3%,7.88% (active),31.5%,10.8%
COc1ccccc1-n1c(-c2sc(NC(C)=O)nc2C)n[nH]c1=S,79.5%,108%,109%,106%,109%,106%,135%,121%,106%,106%,93.8%,105%,108%,97.5%,98.3%,108%,108%
CCCCN(CCCC)C(=O)[C@H](CC)[C@@H]1CC[C@@H](C)[C@@H]([C@H](C)[C@@H](O)[C@@H](C)C(=O)[C@H](CC)C2O[C@]3(C=CC(=O)[C@]4(CC[C@@](C)([C@H]5CC[C@](O)(CC)[C@H](C)O5)O4)O3)[C@H](C)C[C@@H]2C)O1 (some centres undefined),75.1%,34.7%,39.4%,42.7%,51.9%,59.3%,31.5%,43.1%,78.2%,20.7%,62.7%,44.6%,25.7%,16.2%,19%,39%,55.6%
CC[C@@H](C(=O)[C@H](C)[C@H](O)[C@@H](C)[C@H]1O[C@H]([C@@H](CC)C(=O)N(CC)CC)CC[C@H]1C)C1O[C@]2(C=C[C@@H](O)[C@]3(CC[C@@](C)([C@H]4CC[C@](O)(CC)[C@H](C)O4)O3)O2)[C@H](C)C[C@@H]1C (some centres undefined),55.5%,25.4%,32%,28.2%,20.8%,19.8%,14.3%,24.1%,5.44% (active),17%,37.1%,26.3%,18.5%,10.4%,10.8%,22.1%,29.6%
